Source: PubChem (National Center for Advancing Translational Sciences (NCATS))
An excerpt weighted towards active compounds, which were near 9.2% of everything screened.
FLuc counter – inhibits or activates purified firefly luciferase, miR-21 counter-screen; purified FLuc, Km substrates, luminescence inhibition; 6.9% of 360,000 active; AID 588342; Potency, µM (titrated, usually from 57.5 µM), hits mostly inhibitors; P08659; also: nearly all actives have a fitted effect of over 55% in size
Target sequence (P08659 whole entry, looked up): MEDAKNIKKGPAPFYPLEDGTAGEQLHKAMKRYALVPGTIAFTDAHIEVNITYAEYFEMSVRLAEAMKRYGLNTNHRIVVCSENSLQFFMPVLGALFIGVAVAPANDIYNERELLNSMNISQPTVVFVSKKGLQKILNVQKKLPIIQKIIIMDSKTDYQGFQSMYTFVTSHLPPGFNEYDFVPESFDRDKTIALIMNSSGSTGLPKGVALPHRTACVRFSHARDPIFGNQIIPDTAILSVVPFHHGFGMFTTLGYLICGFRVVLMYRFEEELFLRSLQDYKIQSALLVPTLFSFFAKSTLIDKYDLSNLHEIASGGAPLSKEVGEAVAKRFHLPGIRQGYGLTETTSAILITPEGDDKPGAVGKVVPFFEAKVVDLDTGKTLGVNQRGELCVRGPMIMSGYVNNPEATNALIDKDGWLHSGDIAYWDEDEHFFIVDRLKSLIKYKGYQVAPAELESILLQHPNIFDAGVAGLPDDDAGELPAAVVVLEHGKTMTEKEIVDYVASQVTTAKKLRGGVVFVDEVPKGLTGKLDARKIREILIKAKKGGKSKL
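Purified P. pyralis luciferase, 10 nM final, with Km-level 10 uM D-luciferin and 10 uM ATP in 50 mM Tris acetate pH 7.5, 10 mM Mg acetate, 0.01% Tween-20, 0.05% BSA; 6-point qHTS titration about 60 µM downward; luminescence read.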
Rab9 prom act – activates the Rab9 promoter; Huh7 Rab9 promoter-luciferase reporter, luminescence, 24 h; Potency, µM (doses to about 9.22 µM), hits mostly activators; 2.8% of 320,000 active; AID 485297; also: nearly all actives have a fitted effect of over 60% in size
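Measured in stably transfected Huh7 cells bearing a Rab9 promoter–luciferase construct: 24 h compound treatment at 37 °C, followed by luminescence detection.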
NPC1 prom act – activates the NPC1 promoter | Huh7 NPC1 promoter luciferase reporter, 24 h | Potency, µM (highest dose often 9.22 µM), most hits filed as activators | 2.4% of 320,000 active | AID 485313; also: nearly all actives have a fitted effect of over 60% in size
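Readout is luciferase luminescence, reflecting NPC1 promoter activation in stably transfected Huh7 cells after 24 h compound exposure at 37 °C in reduced-serum medium with 10% FBS.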
ELG1 genotoxic – genotoxicity induction in ELG1-luciferase HEK293T cells | HEK293T ELG1-luciferase reporter, luminescence, 16 h | Potency, µM (titrated, usually from 46 µM), usual class: activators | 1.3% of 330,000 active | AID 504466; also: nearly all actives have a fitted effect of over 60% in size
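ELG1-luciferase HEK293T cells, 2,000/well; compound pinned in; 16 hr, 37 °C, 5% CO2; ONE-Glo, 30 min RT; luminescence on CCD imager.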
ELG1 repair inh – inhibitors of ELG1-dependent DNA repair in HEK293T cells. 2.3% of 330,000 active. AID 504467. HEK293T ELG1-luciferase reporter, luminescence, 16 h; DNA damage induced by 5-fluorouridine. Potency, µM (highest dose often 46.1 µM), actives largely listed as inhibitors; also: nearly all actives have a fitted effect of over 55% in size
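In this reporter screen, reduction of luminescence relative to DMSO vehicle indicated activity. Compounds and 5-fluorouridine were added together to 2,000 cells per well, incubated for 16 hr at 37 °C, then developed with ONE-Glo.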
SMN2 splice enh – SMN2 splice variant enhancement; AID 1458; 2.8% of 210,000 active; Potency, µM (top dose mostly 46.1 µM), actives largely listed as activators; HEK293 SMN2-luciferase splicing reporter, luminescence, 30-36 h; also: nearly all actives have a fitted effect of over 55% in size
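qHTS luciferase splicing reporter: luminescence rises when SMN2 exon 7 is included in transfected HEK293 cells. Compound exposure lasted 30-36 h at 37C, with 4.5 mM final sodium butyrate as control, followed by a ONE-Glo read.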
A number is an active result; - = inactive; ? = inconclusive; . = not tested or not shown; [ ] = another dose, or the depositor's remark. Calls follow the shape of the dose curve; as a rule, active = well fitted curve in the direction sought with a large enough effect; inconclusive = small, poorly fitted or top-dose-only effect, or another doubt; inactive = no such curve, though single readings can be large; an effect the other way counts as inactive or inconclusive.

SMILES	FLuc counter	Rab9 prom act	NPC1 prom act	ELG1 genotoxic	ELG1 repair inh	SMN2 splice enh
O=C(C[n+]1ccccc1)N/N=C/c1c(F)cccc1Cl	-	-	-	-	-	.
Cc1ccc(C)c(S(=O)(=O)N2CCN(C(=O)c3ccc(N4CCCC4)c([N+](=O)[O-])c3)CC2)c1	-	-	-	-	20.6µM	.
Cc1ccc(NC(=O)C2=C(O)c3sccc3N(C)S2(=O)=O)cc1	8.5µM	-	-	-	?	?
COc1cc2c(cc1OC)-c1cc(NC3CCCC3)nc(=O)n1CC2	-	-	-	?	?	.
Cc1ccc2nc(-c3ccc(NC(=O)CNC4CC4)cc3)sc2c1	2.7µM	0.28µM	0.63µM	?	?	2.2µM
O=C(C1COc2ccccc2O1)N1CCCC1 (stereo not given)	-	-	-	-	-	-
O=C(OCc1ccc(Cl)cc1Cl)c1cccnc1Cl	-	-	-	-	-	-
COc1cc2c(cc1OC)C(C(=O)c1ccc(OC)c(OC)c1O)=NCC2	.	.	.	.	.	-
CCc1cc(C(=O)OC)c(NC(=O)CN2CCN(C(=O)c3ccco3)CC2)s1	-	-	-	-	10.3µM	.
Cc1nc(NC(=O)c2ccccc2)sc1-c1csc(Nc2ccc(Cl)cc2Cl)n1	9.5µM	-	-	-	?	-
S=C(Nc1ccc(Cl)cc1Cl)N1CCCCC1	?	-	-	-	?	-
Cc1ccc(C)c(CN2C(=O)c3ccccc3S(=O)(=O)c3ccc(C(=O)N(C)C4CCCCC4)cc32)c1	-	.	.	.	.	-
CCN(C(=O)c1cc2c(=O)n(CC)c3ccccc3c2s1)c1cccc(C(F)(F)F)c1	-	.	.	.	.	-
COc1cccc(-c2nnc3sc(-c4ccco4)nn23)c1	?	2.8µM	4.5µM	?	?	-
O=C(N/N=C/c1cc([N+](=O)[O-])ccc1Cl)c1ccc2nc[nH]c2c1	-	-	-	-	-	-
O=C(NC(=S)Nc1ccccn1)c1ccccc1	7.6µM	0.13µM	0.32µM	1.6µM	?	.
CC(C)(C)c1cc[n+](C2=C([O-])c3ccccc3C(=O)/C2=N\S(=O)(=O)c2cccs2)cc1	?	-	-	-	2.9µM	.
C[C@@H]1C(=O)CC2C(C)(C)CCC[C@]2(C)[C@@]1(O)CCc1ccoc1 (stereo not given in full)	.	.	.	.	.	-
O=C(Nc1ccc(N2CCCCC2)c(Cl)c1)c1cccnc1	12µM	2.8µM	2.8µM	?	?	13µM
COc1cccc(NC(=O)CN(c2ccccc2OC)S(=O)(=O)c2cccs2)c1	.	-	-	-	21µM	.
C/C(=N/Nc1nc(-c2ccccc2)cc(-c2ccc(F)cc2)n1)c1cccc(N)c1	9.5µM	-	-	-	7.3µM	-
CCOc1ccccc1NC(=O)C(Cc1ccccc1)NS(=O)(=O)c1ccc2c(c1)oc(=O)n2C (stereo not given)	-	.	.	.	.	-
Cc1ccc(S(=O)(=O)c2cn(CC(=O)Nc3ccc4c(c3)OCO4)c3ccccc3c2=O)cc1	-	.	.	.	.	-
O=C(CSc1nnc(NC(=O)c2ccco2)s1)NC1CCCCC1	19µM	-	-	-	-	-
CC(=O)N1CCc2cc(S(=O)(=O)NC(CC(C)C)C(=O)N3CCCC3)ccc21 (stereo not given)	-	-	-	-	-	.
SMILES	FLuc counter	Rab9 prom act	NPC1 prom act	ELG1 genotoxic	ELG1 repair inh	SMN2 splice enh
CCOc1ccccc1/C=C(/C#N)C(N)=O	-	-	-	-	?	.
O=C(Nc1nc(-c2cc(F)ccc2F)cs1)C1=NN(c2ccccc2)C(=O)CC1	?	-	-	-	?	-
CCOc1ccc(C(=O)NCC(=O)OCC(=O)Nc2cccc(S(=O)(=O)N3CCCC3)c2)cc1	4.3µM	-	-	-	-	.
Nc1cccc(-c2cc3ccccc3oc2=O)c1	19µM	-	-	?	?	-
O=C(c1ccc(OC(F)(F)F)cc1)c1ncc[nH]1	?	3.55µM	?	?	?	.
Cc1ccc(C)c(-c2csc(Nc3ncccn3)n2)c1	-	-[1.84 µM]	-	-	?	.
Cc1cc(N/C=C\c2nnnn2-c2ccccc2)no1	?	-	-	-	?	-
O=C(Oc1ccccc1)C1O[C@@H]1c1ccccc1 (stereo not given in full)	.	.	.	.	.	-
O=C(c1c(O)c2ccc(Cl)cc2[nH]c1=O)C1CC1	.	.	.	.	.	-
Cc1ccc(/C=C/c2onc(C)c2S(=O)(=O)N2CCC(C(=O)NCc3ccc(N(C)C)cc3)CC2)cc1	-	.	.	.	.	.
Cc1cccc(NC(=O)Cn2nc(C)c3nn(-c4ccc(Cl)cc4)c(C)c3c2=O)c1C	-	.	.	.	.	.
COc1ccc2oc(=O)c(-c3nc4ccc(C)cc4[nH]3)cc2c1	-	.	.	.	.	.
COc1ccc(O)c(-c2cc(-c3ccc(F)cc3)n[nH]2)c1	15.1µM	?	4.47µM	?	?	.
NC(=S)N/N=C/c1c(O)c(Br)cc2oc3c(c12)CCCC3	-	-	-	-	20.6µM	.
